Values joined by “and” are separate entries in the source; they are usually repeats but may differ in a detail not shown here. Identical values can stand only once. Inconclusive results are not listed. Active and inactive are the calls of the source. Calls follow the shape of the dose curve; as a rule, active = well fitted inhibition curve with a large enough effect; inconclusive = small, poorly fitted or top-dose-only effect; inactive = no such curve, though single readings can be large or run the other way.
Potency is read from the fitted curve at half-maximal effect.

The test is described as follows: BET inhibitor-based combinations targeting novel dependencies in MECOM-rearranged (r) AML: MV-4-11 cell line (AID 2202233). Also: nearly all actives have a fitted effect of over 45% in size. The settings on record: MV-4-11 AML viability, CellTiter-Glo luminescence, 48 h; series mostly up to 46 µM; viability, % of control: at the top concentration. The source says: Ecotropic viral insertion site 1 (EVI1) is located on chromosome 3q26.2 as part of the MECOM (MDS and EVI1 complex) locus. Under normal hematopoiesis, EVI1 is a regulator of hematopoietic stem cell maintenance and self-renewal and EVI1 levels decrease as the cells differentiate. In approximately 5-10% of de novo acute myeloid leukemia (AML) EVI1 is aberrantly expressed, including Chromosomal inv(3)(q21;q26.2) or t(3;3)(q21;q26.2) alterations (MECOM-r) that account for about 50% of AML with EVI1 overexpression 31. AMLs with high levels of EVI1 have a poor prognosis and an overall survival time averaging between 10-14 months. EVI1 overexpression confers resistance in leukemia cells, highlighting the need to develop new targeted therapies for EVI1 overexpressing AMLs. Here, we performed an unbiased chemical drug screening by evaluating the single agent activity of a collection of 2,480 oncology-focused, approved and investigational drugs (NCATS Mechanism Interrogation Plates, MIPE v5.0) against a panel of seven AML cell lines. These included four MECOM-r cell-lines (AML-191, AML-194, UCSD-AML1 and HNT-34) and three non-MECOM-r AMLs (MV4-11, OCI-AML3 and SET-2). Exploiting the mechanistic redundancy built in the library, we identified target-level sensitivities in MECOM-r AML cells and relative activity as compared to other AML subtypes.
A collection of 2480 mechanistically annotated dugs (MIPE v5.0) was used to screen four 3q26.2 rearranged AML cell lines and three non-3q26.2 rearranged AML cell lines. This library purposely exploits redundancy by including multiple inhibitors of key onco-targets, while simultaneously encompassing mechanistic diversity, targeting more than 800 distinct mechanisms of action. Briefly, cells were seeded in 5 uL of growth media using a Multidrop Combi dispenser into 1536 well white polystyrene tissue culture treated plates (Corning) at a density of 500cells/well. For each cell-line, for each of the 2480 drugs in MIPE v5.0 library, an 11-point dose curve was generated via a 1536 pin-tool. Plates were incubated for 48 hr at standard incubator conditions, covered by a stainless steel gasketed lid to prevent evaporation. Cell viability was determined by luminescence based, Cell Titer Glo assay (Promega). In detail, 3 uL of Cell Titer Glo were added to each well and plates were incubated at room temperature for 15 min with a stainless-steel lid in place. Luminescence readings were taken using a Viewlux (PerkinElmer) with a 2 s exposure time per plate. Compound dose-response curves were normalized to DMSO and empty well controls on each plate. Quantitative drug activity data from dose-response curves was determined utilizing area Under the Curve (AUC) and Z-transformed AUC (Z-AUC, a mean-centering transformation applied to each individual cell-line screened).
For orientation: ATP-based viability assays read luminescence as a measure of living cells.
In the case of `C[C@H](CCC(=O)O)[C@H]1CC[C@H]2[C@@H]3[C@@H](O)C[C@@H]4C[C@H](O)CC[C@]4(C)[C@H]3CC[C@]12C`, the “viability, % of control” value was 123% (inactive).

`CCCc1cc(C)[nH]c(=O)c1CNC(=O)c1cc(-c2ccc(N3CCN(C(C)C)CC3)nc2)cc2c1cnn2C(C)C`: the Potency is 16.6 µM (active).

With `N#C/C(=C1/Nc2ccccc2S1)c1ccnc(OCc2ccc(CN3CCOCC3)cc2)n1`, the Potency was 16.6 µM (active).

For the compound `Cc1c[nH]c2ncnc(N3CCC(CN)(C(=O)Nc4cccc(OC(=O)N(C)C)c4)CC3)c12`, the Potency is 1.86 µM (active) and 1.05 µM (active).

As for `COc1cc2c3c(n(CCCNCCO)c(=O)c2cc1OC)-c1cc2c(cc1C3=O)OCO2`, the Potency was 0.059 µM (active).

As for `COc1ccc2c(c1)CC[C@@H]1[C@@H]2CC[C@]2(C)[C@@H](NCCCCCCN3C(=O)C=CC3=O)CC[C@@H]12`, the “viability, % of control” value was 124% (inactive).

As for `Cn1cc(C2=C(c3cn(C)c4cc([N+](=O)[O-])ccc34)C(=O)NC2=O)c2ccccc21`, the Potency is 0.833 µM (active).

As for `O=C(/C=C/c1ccc(Cl)cc1)N1CCC2(CC1)CN(Cc1ccc(Cl)c(Cl)c1)C(=O)O2`, the Potency is 20.9 µM (active).

For the compound `COC(=O)[C@H](CCCN=C(N)N)NS(=O)(=O)c1ccc(C)cc1`, the “viability, % of control” value was 115% (inactive).

`CCNC(=O)Nc1ccc(Oc2ncnc(N)c2/C=N/OC)cc1Cl`: the Potency is 18.6 µM (active).

`CN1CCN(c2ccc3nc(-c4c(N)c5c(F)cccc5[nH]c4=O)[nH]c3c2)CC1`: the Potency is 0.059 µM (active).

For the compound `C=CC(=O)Nc1ccc2ncnc(Nc3cccc(Br)c3)c2c1`, the Potency is 7.42 µM (active).

For `Nc1ccn([C@@H]2O[C@H](CO)[C@@H](O)C2O)c(=O)n1` (stereo not given in full), the Potency was 0.833 µM (active).

As to `N#Cc1ccc(Cn2cncc2CN2CCN(c3cccc(Cl)c3)C(=O)C2)cc1`, the Potency was 7.42 µM (active).

For `O=C(Nc1ccccc1)Nc1ccc(-c2ccc(C(=O)[C@@H]3CCC[C@H]3C(=O)O)cc2)cc1`, the “viability, % of control” value is 96.7% (inactive).

`C=C1CC[C@@H]2[C@](C)(CO)[C@H](O)CC[C@@]2(C)[C@@H]1C/C=C1/C(=O)OC[C@H]1O`: the Potency was 2.95 µM (active).

`CC/C(=C(/c1ccc(O)cc1)c1ccc(OCCNC)cc1)c1ccccc1`: the Potency was 8.33 µM (active).

As for `CC(C)n1c(/C=C/[C@H](O)C[C@H](O)CC(=O)O)c(-c2ccc(F)cc2)c2ccccc21`, the Potency was 11.8 µM (active).

In the case of `Cc1ccc([C@@H]2O[C@H](CO)[C@@H](O)[C@H](O)[C@H]2O)cc1Cc1ccc(-c2ccc(F)cc2)s1`, the Potency was 13.2 µM (active).

As for `CN(C)c1ccc(-c2nc3ncc(Cl)c(N4CCN(CC(=O)Nc5nccs5)CC4)c3[nH]2)cc1`, the Potency is 0.723 µM (active).

In the case of `CCOC(=O)c1c(CSc2ccccc2)n(C)c2cc(Br)c(O)c(CN(C)C)c12`, the Potency was 18.6 µM (active).

As to `CC(=O)N[C@H]1CSSC[C@@H](C(N)=O)NC(=O)[C@H](C(C)C)NC(=O)[C@H](C)NC(=O)[C@H](Cc2cnc[nH]2)NC1=O`, the “viability, % of control” value was 108% (inactive).

For `Cc1ccc(NS(=O)(=O)c2ccc3c(c2)C2C=CCC2C(c2ccc(C(=O)O)cc2)N3)cc1C` (stereo not given), the “viability, % of control” value was 116% (inactive).

On to `CCC(=O)O[C@]1(C(=O)CO)CC[C@H]2[C@@H]3CCC4=CC(=O)CC[C@]4(C)[C@H]3CC[C@@]21C`, for which the “viability, % of control” value was 105% (inactive).

Turning to `COc1cc2c3c(n(CCCN4CCOCC4)c(=O)c2cc1OC)-c1cc2c(cc1C3=O)OCO2`, the Potency was 0.0833 µM (active).

Take `CN1CC(=O)N2[C@H](c3ccc4c(c3)OCO4)c3[nH]c4ccccc4c3C[C@@H]2C1=O`: the “viability, % of control” value was 120% (inactive).

With `CC1=NN(c2ccc(C(=O)O)cc2)C(=O)/C1=C/c1ccc(-c2cc(C)c(C)cc2[N+](=O)[O-])o1`, the “viability, % of control” value was 104% (inactive).

Turning to `CN(C)N=Nc1nc[nH]c1C(N)=O`, the Potency was 9.34 µM (active).

Regarding `CN(C)C[C@@H]1CCn2cc(c3ccccc32)C2=C(C(=O)NC2=O)c2cn(c3ccccc23)CCO1`, the Potency was 0.417 µM (active).

For `O=C(CCCCCCC(=O)N/N=C/c1ccc(N(c2ccccc2)c2ccccc2)cc1)NO`, the Potency is 4.68 µM (active).

Regarding `COc1cc(Nc2ncc(F)c(Nc3ccc4c(n3)N(COP(=O)(O)O)C(=O)C(C)(C)O4)n2)cc(OC)c1OC`, the Potency is 0.833 µM (active).

Turning to `CC(C)(C)c1nc2c3cc[nH]c(=O)c3c3cc(F)ccc3c2[nH]1`, the Potency was 1.18 µM (active).

As for `N=C1CCCN1Cc1[nH]c(=O)[nH]c(=O)c1Cl`, the “viability, % of control” value is 121% (inactive).

Regarding `O=C(Nc1cc(Oc2cc(F)c(NC(=O)C3(C(=O)Nc4ccc(F)cc4)CC3)cc2F)ccn1)C1CC1`, the Potency is 0.235 µM (active).

In the case of `O=C(CCCCCCNC(=O)c1cnc(N(c2ccccc2)c2ccccc2Cl)nc1)NO`, the Potency is 3.72 µM (active).

For `CCC(=C/[C@H](C)C/C=C/C(C)=C/[C@@H](C)C(=O)[C@@H](C)[C@H](O)[C@@H](C)C/C(C)=C/C(=O)O)/C=C/[C@@H]1OC(=O)C=C[C@@H]1C`, the Potency was 0.003 µM (active).

Turning to `O=C(Nc1ccc(OC(F)(F)Cl)cc1)c1cnc(N2CC[C@@H](O)C2)c(-c2ccn[nH]2)c1`, the Potency was 20.9 µM (active).

On to `CCn1c(=O)c(-c2ccc(-c3cncs3)cc2Cl)cc2cnc(Nc3ccc(N4CCN(C)CC4)cc3)nc21`, for which the Potency is 1.86 µM (active).

On to `O=C(/C=C/c1ccc(/C=C/C(=O)Nc2ccc(C3=NCCN3)cc2)cc1)Nc1ccc(C2=NCCN2)cc1`, for which the viability, % of control is 112% [at 5.12 µM] (inactive).

On to `CCN(CC)CCNc1ccc(C)c2sc3ccccc3c(=O)c12`, for which the Potency is 7.42 µM (active).

For the origin of these results see PubChem BioAssay (NCATS).
